Measured values from PubChem BioAssay (Tox21).
Results filed as inconclusive are left out. Active and inactive are the calls of the source. Unless noted, calls come from the whole dose curve; as a rule, active = well fitted curve in the direction sought with a large enough effect in the repeat runs; inconclusive = weak or mixed curves; inactive = no such curve, though single readings can be large; an effect the other way counts as inactive or inconclusive.

Experiments:
[1] = qHTS assay to identify small molecule antagonists of the estrogen receptor alpha (ER-alpha) signaling pathway using the BG1 cell line in the presence of 0.1 nM 17-beta-estradiol - cell viability counter screen (AID 1259241); note: nearly all actives have a fitted effect of over 40% in size
How it was run: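 Following 5 days in phenol red-free medium with charcoal-stripped serum, VM7Luc4E2 cells received test compounds alongside 0.1 nM 17beta-estradiol (final) at 37C for 22 hr. Live cells were then quantified via protease-substrate fluorescence.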

[2] = qHTS assay to identify small molecule antagonists of the androgen receptor (AR) signaling pathway using the MDA cell line in the presence of 0.5 nM R1881 - cell viability counter screen (AID 1259242); note: nearly all actives have a fitted effect of over 45% in size
How it was run: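 Concentration-response screen of compounds for toxicity in MDA-kb2 reporter cells: 16 hr at 37C with 0.5 nM R1881, endpoint live-cell protease fluorescence measured in the reporter wells.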

[3] = qHTS assay to identify small molecule HDAC inhibitors (AID 1259364);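 note: wild-type HCT-116 cells with endogenous class I/II HDAC activity; top concentration of the series differs between compounds; nearly all actives have a fitted effect of over 45% in size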
How it was run: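 Screening used wild-type human colon HCT-116 cells incubated overnight, dosed with compounds for 2 hours, and assayed with a homogeneous luminogenic HDAC I/II reagent for 30 minutes at room temperature.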

[4] = qHTS assay to identify small molecule HDAC inhibitors - cell viability counter screen (AID 1259365); note: series mostly up to about 92 µM; nearly all actives have a fitted effect of over 50% in size
How it was run: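 HCT-116 wild-type, overnight attachment; 2hr drug exposure, 37C; CellTiter-Glo luminescent ATP readout after 30min RT.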

[5] = qHTS assay to identify small molecule agonists of the sonic hedgehog signaling (Shh) pathway - cell viability counter screen (AID 1259366); note: nearly all actives have a fitted effect of over 50% in size; note: potency is the fitted concentration of half-maximal effect
How it was run: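 Compounds in DMSO were pin-transferred onto 3T3 Gli1-Luc cells that had settled 4hr; plates then stood 24hr at 37C and 5% CO2. One hour before the end, CellTiter-Fluor was added and fluorescence recorded.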

[6] = qHTS assay to identify small molecule antagonists of the sonic hedgehog signaling (Shh) pathway - cell viability counter screen (AID 1259367); note: nearly all actives have a fitted effect of over 55% in size; note: potency is the fitted concentration of half-maximal effect
How it was run: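 Fluorescence read-out (CellTiter-Fluor, 1 hr at 37C) taken after 23 hr compound treatment of 3T3 Gli1-Luc cells stimulated with conditioned medium. Cells were seeded at 2,000 per well and pre-incubated 4 hr.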

[7] = qHTS assay to identify small molecule agonists of the sonic hedgehog signaling (Shh) pathway (AID 1259368; calls by dose curve;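 note: NIH/3T3-derived 3T3Gli1-Luc cells carrying a stable Gli1-driven firefly luciferase reporter; series mostly up to about 92 µM; nearly all actives have a fitted effect of over 15% in size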)
How it was run: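 Hedgehog pathway agonism scored by increased firefly luciferase luminescence in 3T3Gli1-Luc cells treated 24 hr at 37 C; detection used a 30 min room-temperature reagent incubation.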

[8] = qHTS assay to identify small molecule antagonists of the sonic hedgehog signaling (Shh) pathway (AID 1259369; calls by dose curve; note: nearly all actives have a fitted effect of over 45% in size)
How it was run: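 NIH/3T3 stable Gli1-Luc clone, 2,000 cells/well, 4hr settle; cpd + conditioned medium 24hr; Luc reagent 30min RT; luminescence.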

[9] = molecular target: Estrogen receptor beta (Homo sapiens) (UniProt Q92731); assay: qHTS assay to identify small molecule antagonists of the estrogen receptor beta (ER-beta) signaling pathway (AID 1259378; active = well fitted inhibition curve with a large enough effect in the signal ratio in the repeat runs, not every such curve was filed as active; the % refers to the signal ratio)
Estrogen receptor beta (Homo sapiens), sequence (Q92731 whole entry, looked up): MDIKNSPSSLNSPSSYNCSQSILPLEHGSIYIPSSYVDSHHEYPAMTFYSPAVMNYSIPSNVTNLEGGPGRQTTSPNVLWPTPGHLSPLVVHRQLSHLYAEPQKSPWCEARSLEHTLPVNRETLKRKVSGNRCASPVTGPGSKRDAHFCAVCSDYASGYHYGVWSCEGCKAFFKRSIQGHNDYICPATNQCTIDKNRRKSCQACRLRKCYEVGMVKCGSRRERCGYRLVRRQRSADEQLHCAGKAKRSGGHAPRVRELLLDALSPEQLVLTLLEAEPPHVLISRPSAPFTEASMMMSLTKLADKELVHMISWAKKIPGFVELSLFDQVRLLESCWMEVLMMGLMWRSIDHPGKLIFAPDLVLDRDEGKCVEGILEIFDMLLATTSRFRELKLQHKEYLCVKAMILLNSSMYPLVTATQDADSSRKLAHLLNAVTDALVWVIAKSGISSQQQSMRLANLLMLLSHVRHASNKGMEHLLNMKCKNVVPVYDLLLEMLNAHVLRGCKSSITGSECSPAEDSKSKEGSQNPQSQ
How it was run: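 ER-beta-UAS-bla HEK293T cells in 2% charcoal-stripped FBS medium treated with compound plus 1nM final 17-beta-estradiol for 16 hr at 37C. Beta-lactamase reporter read by FRET substrate fluorescence after 2 hours at room temperature.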

[10] = qHTS assay to identify small molecule agonists of the androgen receptor (AR) signaling pathway in the presence of an antagonist - cell viability counter screen (AID 1259379);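 note: MDA-kb2 human breast cancer cells carrying an MMTV luciferase reporter; series mostly up to about 92 µM; nearly all actives have a fitted effect of over 25% in size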
How it was run: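 MDA-kb2 viability measured by CellTiter-Fluor fluorescence in the same wells as the luciferase signal; nilutamide 3.0uM final; 15-point compound titration; 16 hr at 37C.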

[11] = qHTS assay to identify small molecule agonists of the estrogen receptor beta (ER-beta) signaling pathway - cell viability counter screen (AID 1259380); note: nearly all actives have a fitted effect of over 30% in size; note: potency is the fitted concentration of half-maximal effect
How it was run: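 Measured: luminescence from CellTiter-Glo after 30 min at room temperature, added to wells already read for the LiveBLAzer FRET reporter (2 hr substrate); ER-beta-UAS-bla HEK293T cells had 16 hr compound treatment at 37C, 5% CO2.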

[12] = qHTS assay to identify small molecule antagonists of the estrogen receptor beta (ER-beta) signaling pathway - cell viability counter screen (AID 1259382); note: series mostly up to about 92 µM; nearly all actives have a fitted effect of over 55% in size
How it was run: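 Readout: luminescence, CellTiter-Glo, same wells as bla assay. System: ER-beta-UAS-bla GripTite HEK293T, 2% charcoal-stripped FBS. Exposure: compounds plus 1nM 17-beta-estradiol, 16 hr, 37C.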

[13] = molecular target: Thyrotropin receptor (Homo sapiens) (UniProt P16473); assay: qHTS assay to identify small molecule antagonists of the thyroid stimulating hormone receptor (TSHR) signaling pathway (AID 1259385; calls by dose curve; note: nearly all actives have a fitted effect of over 20% in size)
Thyrotropin receptor (Homo sapiens), sequence (P16473 whole entry, looked up): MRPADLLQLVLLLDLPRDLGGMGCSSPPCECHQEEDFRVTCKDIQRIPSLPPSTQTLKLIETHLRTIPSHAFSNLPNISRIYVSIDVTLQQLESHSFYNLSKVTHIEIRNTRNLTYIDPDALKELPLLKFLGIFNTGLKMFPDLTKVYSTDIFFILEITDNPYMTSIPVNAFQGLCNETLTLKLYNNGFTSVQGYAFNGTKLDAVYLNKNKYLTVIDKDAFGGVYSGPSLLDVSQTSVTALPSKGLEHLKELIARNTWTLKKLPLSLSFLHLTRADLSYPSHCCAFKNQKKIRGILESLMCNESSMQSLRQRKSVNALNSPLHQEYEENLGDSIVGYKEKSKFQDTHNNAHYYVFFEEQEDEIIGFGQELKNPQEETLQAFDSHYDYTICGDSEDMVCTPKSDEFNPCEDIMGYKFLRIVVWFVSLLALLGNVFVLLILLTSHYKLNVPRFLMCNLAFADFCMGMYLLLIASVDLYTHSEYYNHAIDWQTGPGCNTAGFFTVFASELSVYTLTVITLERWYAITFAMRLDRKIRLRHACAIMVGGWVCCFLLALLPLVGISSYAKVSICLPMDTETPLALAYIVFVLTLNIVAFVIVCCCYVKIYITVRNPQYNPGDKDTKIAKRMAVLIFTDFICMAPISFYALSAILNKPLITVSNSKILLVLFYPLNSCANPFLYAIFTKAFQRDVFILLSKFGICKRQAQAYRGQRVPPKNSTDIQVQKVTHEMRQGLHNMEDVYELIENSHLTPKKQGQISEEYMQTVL
How it was run: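 TSHR-HEK293 cells (800/well) plated 18 h, then compounds with Ro20-1724 and TSH at 1.5 ng/mL final, 30 min at room temperature. cAMP quantified by HTRF (cAMP-d2/anti-cAMP-cryptate, 1 h); 15 concentrations in triplicate.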

[14] = qHTS assay to identify small molecule agonists or antagonists of the thyroid stimulating hormone receptor (TSHR) signaling pathway - wild type cell line counter screen (AID 1259384; calls by dose curve)
How it was run: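 Wild-type Hek293 cells, 800/well, 18 h at 37C, then compound with Ro20-1724 for 30 min RT. cAMP by HTRF (cAMP-d2/anti-cAMP cryptate), 1 h RT, fluorescence read. 15 concentrations, triplicates.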

[15] = molecular target: Estrogen receptor beta (Homo sapiens) (UniProt Q92731); assay: qHTS assay to identify small molecule agonists of the estrogen receptor beta (ER-beta) signaling pathway (AID 1259377; active = well fitted activation curve with a large enough effect in the signal ratio in the repeat runs, not every such curve was filed as active; the % refers to the signal ratio)
How it was run: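 qHTS in ER-beta-UAS-bla HEK293T cells: 6 hr settling, then 16 hr compound at 37C, then LiveBLAzer substrate 2 h at RT before fluorescence reading.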

[16] = molecular target: Androgen receptor (Homo sapiens) (UniProt P10275); assay: qHTS assay to identify small molecule antagonists of the androgen receptor (AR) signaling pathway using the MDA cell line in the presence of 0.5 nM R1881 (AID 1259243); note: nearly all actives have a fitted effect of over 50% in size; note: potency is the fitted concentration of half-maximal effect
Androgen receptor (Homo sapiens), sequence (P10275 whole entry, looked up): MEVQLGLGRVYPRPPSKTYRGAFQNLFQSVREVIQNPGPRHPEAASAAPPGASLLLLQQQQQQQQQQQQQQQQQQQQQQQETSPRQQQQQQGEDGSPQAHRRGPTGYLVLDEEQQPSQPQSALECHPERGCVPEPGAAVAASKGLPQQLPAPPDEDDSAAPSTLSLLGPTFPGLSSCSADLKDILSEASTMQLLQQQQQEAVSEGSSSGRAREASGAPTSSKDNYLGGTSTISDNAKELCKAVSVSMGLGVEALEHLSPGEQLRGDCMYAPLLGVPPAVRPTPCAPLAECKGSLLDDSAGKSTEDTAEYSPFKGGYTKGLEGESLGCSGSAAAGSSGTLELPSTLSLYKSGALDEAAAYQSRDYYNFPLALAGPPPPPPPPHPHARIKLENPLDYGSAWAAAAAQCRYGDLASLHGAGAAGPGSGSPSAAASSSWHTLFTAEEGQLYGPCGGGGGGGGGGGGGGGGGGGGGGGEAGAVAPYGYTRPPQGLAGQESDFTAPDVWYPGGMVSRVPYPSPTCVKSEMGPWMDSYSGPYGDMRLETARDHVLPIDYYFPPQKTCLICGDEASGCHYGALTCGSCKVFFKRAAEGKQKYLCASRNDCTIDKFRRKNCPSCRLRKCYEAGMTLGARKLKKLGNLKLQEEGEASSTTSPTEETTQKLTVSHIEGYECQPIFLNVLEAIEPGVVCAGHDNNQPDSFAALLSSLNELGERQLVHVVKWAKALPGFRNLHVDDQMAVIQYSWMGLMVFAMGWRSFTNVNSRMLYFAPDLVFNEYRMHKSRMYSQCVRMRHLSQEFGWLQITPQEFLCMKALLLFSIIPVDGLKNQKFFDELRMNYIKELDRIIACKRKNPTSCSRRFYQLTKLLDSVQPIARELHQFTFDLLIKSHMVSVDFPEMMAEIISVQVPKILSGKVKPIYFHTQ
How it was run: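 With R1881 held at 0.5 nM (final), compound effects on MMTV-luciferase expression in MDA-kb2 cells were scored by luminescence after a 16 hr, 37C incubation.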

[17] = molecular target: Androgen receptor (Homo sapiens) (UniProt P10275); assay: qHTS assay to identify small molecule agonists of the androgen receptor (AR) signaling pathway in the presence of an antagonist (AID 1259381; calls by dose curve; note: nearly all actives have a fitted effect of over 15% in size)
How it was run: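 Luminescent ONE-Glo read, 30min at room temperature, follows 16hr compound exposure (15 concentrations) of MDA-kb2 cells at 37C, 0% CO2, with nilutamide added at 3.0uM final.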

[18] = molecular target: Estrogen receptor (Homo sapiens) (UniProt P03372); assay: qHTS assay to identify small molecule antagonists of the estrogen receptor alpha (ER-alpha) signaling pathway using the BG1 cell line in the presence of 0.1 nM 17-beta-estradiol (AID 1259244); note: nearly all actives have a fitted effect of over 50% in size
Estrogen receptor (Homo sapiens), sequence (P03372 whole entry, looked up): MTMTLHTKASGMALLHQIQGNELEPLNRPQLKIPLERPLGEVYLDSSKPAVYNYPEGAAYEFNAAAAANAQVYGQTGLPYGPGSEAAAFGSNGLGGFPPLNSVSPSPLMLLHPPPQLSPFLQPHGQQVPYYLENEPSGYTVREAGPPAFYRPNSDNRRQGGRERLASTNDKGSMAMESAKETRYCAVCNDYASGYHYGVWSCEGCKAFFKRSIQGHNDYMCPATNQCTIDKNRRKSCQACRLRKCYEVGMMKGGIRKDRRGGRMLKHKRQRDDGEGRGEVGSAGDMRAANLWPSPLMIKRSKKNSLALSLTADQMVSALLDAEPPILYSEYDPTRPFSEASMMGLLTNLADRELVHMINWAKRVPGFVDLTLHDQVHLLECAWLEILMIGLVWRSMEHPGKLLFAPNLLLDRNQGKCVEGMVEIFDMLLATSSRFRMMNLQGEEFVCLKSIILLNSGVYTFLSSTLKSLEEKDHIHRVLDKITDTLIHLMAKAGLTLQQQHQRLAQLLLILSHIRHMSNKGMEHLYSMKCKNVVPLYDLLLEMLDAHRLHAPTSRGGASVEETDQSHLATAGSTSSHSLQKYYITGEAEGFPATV
How it was run: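 Compounds were tested against 0.1 nM (final) 17beta-estradiol in VM7Luc4E2 cells, which express full-length ER-alpha and an ERE-luciferase reporter; luminescence was recorded following 22 h exposure.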

[19] = molecular target: Estrogen receptor (Homo sapiens) (UniProt P03372); assay: qHTS assay to identify small molecule agonists of the estrogen receptor alpha (ER-alpha) signaling pathway in the presence of an antagonist (AID 1259383; calls by dose curve; note: top concentration of the series differs between compounds; nearly all actives have a fitted effect of over 15% in size)
How it was run: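 Quantitative HTS confirmation: compounds titrated at 15 concentrations onto estrogen-deprived VM7Luc4E2 cells carrying a four-ERE luciferase construct, with ICI-182,780 present at 10.0nM final. Signal is luminescence after 22hr exposure.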

[20] = qHTS assay to identify small molecule phospholipidosis (PLD) inducers (AID 1259344; active = well fitted curve in the direction sought with a large enough effect; an effect the other way counts as inactive or inconclusive)
How it was run: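 Read-out is LipidTOX Red fluorescence (ex 595/em 615) imaged in HepG2 cells after 24 h compound exposure at 37 C, with Hoechst nuclear counterstain (ex 352/em 461) allowing per-cell normalisation.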

Measured: Potency

CCC#N
inactive: [1] | [2] | [3] | [4] | [5] | [6] | [7] | [8] | [9] | [10] | [11] | [12] | [13]

CC(C=O)Cc1ccc2c(c1)OCO2 (centres undefined)
inactive: [1] | [2] | [3] | [4] | [5] | [6] | [7] | [8] | [9] | [10] | [11] | [12] | [14] | [13]

COC(=O)C(C)Oc1ccc(Oc2ccc(Cl)cc2Cl)cc1 (centres undefined)
inactive: [1] | [2] | [3] | [4] | [5] | [7] | [8] | [15] | [9] | [10] | [11] | [12] | [13]

COC(=O)c1ccccc1S(=O)(=O)NC(=O)Nc1nc(C)cc(C)n1
inactive: [1] | [2] | [3] | [4] | [5] | [6] | [8] | [15] | [9] | [10] | [11] | [12] | [14] | [13]

CCC(C)(C)c1cc(-n2nc3ccccc3n2)c(O)c(C(C)(C)CC)c1
inactive: [2] | [3] | [4] | [5] | [7] | [8] | [9] | [10] | [17] | [12] | [14] | [13]
active: [16] 39.2 µM

CCOC(=O)C1(c2ccccc2)CCN(CCc2ccc(N)cc2)CC1
inactive: [2] | [16] | [18] | [3] | [4] | [5] | [6] | [8] | [9] | [10] | [17] | [12] | [19] | [14] | [13]

CCOC(=O)NC(=S)Nc1ccccc1NC(=S)NC(=O)OCC
inactive: [1] | [2] | [4] | [5] | [6] | [7] | [8] | [15] | [9] | [10] | [12]

CSc1ccc(C(=O)C(C)(C)N2CCOCC2)cc1
inactive: [1] | [2] | [3] | [4] | [5] | [6] | [7] | [8] | [10] | [12] | [19]

CC(C)(C)NCC(O)c1cc(Cl)c(N)c(Cl)c1 (centres undefined)
active: [5] 11.9 µM
inactive: [2] | [16] | [20] | [3] | [4] | [7] | [8] | [15] | [9] | [10] | [17] | [12] | [13]

CC(C)COP(=O)(OCC(C)C)OCC(C)C
inactive: [1] | [2] | [3] | [4] | [5] | [6] | [7] | [8] | [9] | [10] | [11] | [12] | [14] | [13]

Cc1ccccc1CO[C@@H]1C[C@@]2(C(C)C)CC[C@]1(C)O2
inactive: [1] | [2] | [3] | [4] | [5] | [6] | [7] | [8] | [10] | [11] | [17] | [12] | [14]

COC(=O)COc1ccc(Cl)cc1Cl
inactive: [1] | [2] | [3] | [4] | [5] | [7] | [10] | [11] | [12] | [14] | [13]

CCCSP(=O)(OCC)Oc1ccc(Br)cc1Cl (centres undefined)
inactive: [1] | [2] | [3] | [4] | [5] | [6] | [7] | [10] | [11] | [12] | [14] | [13]

CC(CC(C#N)(c1ccccc1)c1ccccc1)N(C)C (centres undefined)
inactive: [1] | [2] | [3] | [4] | [7] | [8] | [15] | [10] | [19] | [14] | [13]
active: [11] 60.8 µM

CCCCCCBr
inactive: [1] | [2] | [3] | [4] | [5] | [6] | [7] | [8] | [10] | [11] | [12] | [14] | [13]

COc1cccc(C(=O)NN(C(=O)c2cc(C)cc(C)c2)C(C)(C)C)c1C
inactive: [1] | [2] | [3] | [4] | [7] | [8] | [15] | [9] | [10] | [11] | [12] | [14] | [13]
active: [5] 13.7 µM

[As]#[In]
inactive: [1] | [2] | [3] | [4] | [5] | [6] | [7] | [15] | [9] | [10] | [11] | [12] | [14] | [13]

Cc1cnc[nH]1
inactive: [2] | [16] | [3] | [4] | [5] | [6] | [7] | [8] | [15] | [9] | [10] | [11] | [17] | [12] | [13]

COCC(=O)N(c1c(C)cccc1C)N1CCOC1=O
inactive: [1] | [2] | [3] | [4] | [5] | [6] | [7] | [8] | [10] | [12]

CC(=O)CC(c1ccc(Cl)cc1)c1c(O)c2ccccc2oc1=O (centres undefined)
inactive: [2] | [18] | [3] | [4] | [5] | [6] | [7] | [8] | [15] | [9] | [10] | [11] | [12] | [19]

CC1(C(=O)Nc2ccc(O)c(Cl)c2Cl)CCCCC1
active: [5] 43.3 µM | [6] 43.3 µM
inactive: [1] | [2] | [3] | [4] | [7] | [10] | [12]
